Screens deposited in PubChem by Johns Hopkins Ion Channel Center.
In the library only some 2.4% were active in any assay of this set; here they are far more common.
ANO1 activ = mouse TMEM16A channel activation, primary screen; Q8BHY3; B-score at 10 µM; hit rate 0.3% among 340,000; HEK293 TMEM16A/YFP-H148Q/I152L, iodide quench fluorescence; stronger effect = lower value;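 active = fluorescence-ratio B-score plate-corrected deviation score at least 3 library SD below zero, with starting fluorescence score within 5 deviations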;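 note: channel opened by trigger with iodide after compound preincubation; score built on the fluorescence ratio of max minus min over baseline; more negative score means more quench and so TMEM16A activation or potentiation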
CHT allo act = human CHT allosteric activation; Q9GZV3; CHT-expressing cells, membrane potential dye, choline EC20; stronger effect = higher value; LV-AA mutant CHT in HEK293 cells; B-score at 10 µM; hit rate 0.49% among 310,000; AID 488977;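 active = initial fluorescence not abnormally high and integrated response B-score, plate-corrected, over 3 SD above library mean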
TMEM16A inh = inhibitors of mouse TMEM16A calcium-activated chloride channel | Q8BHY3 | HEK293 TMEM16A/YFP iodide influx fluorescence, ionomycin | normalized B-score (activity score, 25-100; higher = stronger inhibition) at 10 µM | AID 588511 | hit rate 1.2% among 310,000;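 active = ratio plate-corrected score three or more library SD toward inhibition, starting fluorescence score within five deviations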;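 note: score derived from kinetic fluorescence span divided by baseline fluorescence per well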
CHT block = inhibits the human high affinity choline transporter. hit rate 0.86% among 310,000. B-score at 10 µM. CHT-expressing cells, membrane potential dye, choline response; stronger effect = lower value. Q9GZV3. AID 488975;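 active = B-score over 3 SD under the library average, and starting fluorescence ratio not unusually high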;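 note: choline stimulus applied at its EC90 after an EC20 pre-addition; B-score computed on integrated fluorescence ratio after choline addition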
CHT inh conf = confirmation of human choline transporter CHT inhibitors. hit rate 70% among 2,400. shares compounds with CHT block. CHT activity remaining % of control (stronger effect = lower value), % at 10 µM. CHT-expressing cells, choline membrane potential dye; LV-to-AA substituted CHT, HEK293 cells;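 active = choline transporter activity left, mean of duplicates at 10 µM, below buffer-only control mean minus 3 SD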;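 note: depolarization triggered by choline at its EC90 following an EC20 pre-addition; 0% = hemicholinium-3 full block and 100% = buffer-only control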
HEK293 CHT ctr = counter-screen for CHT inhibitors: effect in parental HEK293 cells. shares compounds with CHT block. membrane potential dye, choline response; active = decrease or increase beyond buffer ±3SD. membrane potential ratio readout (active if shifted either direction beyond buffer ±3SD; no single direction) at 10 µM. hit rate 4% among 2,400;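 note: parental cells lack the transporter so any hit is non-specific; ratio is peak minus trough fluorescence over baseline after EC90 choline challenge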
* marks the source's active call; other numbers are inactive results.

Results for CCc1c(C)nc2ncnn2c1N1CCN(S(=O)(=O)c2ccc(OC)cc2)CC1 ?
ANO1 activ: inactive; CHT allo act: inactive; TMEM16A inh: inactive; CHT block: -6.3*; CHT inh conf: 50%*; HEK293 CHT ctr: inactive

What do the screens show for `Cc1nnc(SCc2nnc(-c3cccs3)o2)n1C`?
ANO1 activ: inactive; CHT allo act: inactive; TMEM16A inh: inactive; CHT block: -7*; CHT inh conf: inactive; HEK293 CHT ctr: inactive

What do the screens show for `CC(C)n1cc([C@@H]2C[C@H]3CN(Cc4cccc(Cl)c4)C(=O)[C@]34CCCN24)cn1`?
ANO1 activ: inactive; CHT allo act: inactive; TMEM16A inh: inactive; CHT block: -5.3*; CHT inh conf: inactive; HEK293 CHT ctr: inactive

Results for COc1ccc(N(C)S(=O)(=O)c2cccc(C(=O)NC3CCCCC3C)c2)cc1 (stereo unspecified) ?
ANO1 activ: inactive; CHT allo act: inactive; TMEM16A inh: inactive; CHT block: -5.5*; CHT inh conf: 59%*; HEK293 CHT ctr: inactive

What do the screens show for `CC(=O)N1c2c(cc(Br)cc2S(=O)(=O)N2CCCCC2)CC1C` (stereo unspecified)?
ANO1 activ: inactive; CHT allo act: inactive; TMEM16A inh: inactive; CHT block: inactive

What do the screens show for `CCCn1c2ccccc2c2cnn(CC(=O)NCCN(CC)CC)c(=O)c21`?
ANO1 activ: inactive; CHT allo act: inactive; TMEM16A inh: inactive; CHT block: -9.1*; CHT inh conf: -3.9%*; HEK293 CHT ctr: inactive

What do the screens show for `Cc1nc(N2CCC(C)CC2)c2c(C)c(C(=O)Nc3ccccc3C(F)(F)F)sc2n1`?
ANO1 activ: inactive; CHT allo act: inactive; TMEM16A inh: inactive; CHT block: inactive

Results for CCC1CCC(N2CCN(c3cccc(OC)c3)CC2)CC1 (stereo unspecified) ?
ANO1 activ: inactive; CHT allo act: inactive; TMEM16A inh: inactive; CHT block: inactive

How did O=C(Cn1nc(C(F)(F)F)c2c1CCCC2)NC1CCCC1 do in these assays?
ANO1 activ: inactive; CHT allo act: inactive; TMEM16A inh: inactive; CHT block: -5.8*; CHT inh conf: 52%*; HEK293 CHT ctr: inactive

How did CC1CCCCN1c1ncnc2ccccc12 (stereo unspecified) do in these assays?
ANO1 activ: inactive; CHT allo act: inactive; TMEM16A inh: inactive; CHT block: inactive

How did COc1ccc(C(C)(C)C)cc1NC(=O)COC(=O)CSCc1c(C)noc1C do in these assays?
ANO1 activ: inactive

What do the screens show for `COC(=O)C(C)Oc1ccc2c3c(c(=O)oc2c1)CCCCC3` (stereo unspecified)?
ANO1 activ: inactive; CHT allo act: inactive; TMEM16A inh: inactive; CHT block: -5.2*; CHT inh conf: inactive; HEK293 CHT ctr: inactive

How did CNc1c(NC(=O)C2CCC(C)CC2)c(=O)oc2ccccc12 (stereo unspecified) do in these assays?
ANO1 activ: inactive; CHT allo act: inactive; TMEM16A inh: inactive; CHT block: inactive

What do the screens show for `COc1ccc(CNCCC(c2ccc(OC(C)C)cc2)c2ccccc2OC)cc1` (stereo unspecified)?
ANO1 activ: inactive; CHT allo act: inactive; TMEM16A inh: inactive; CHT block: inactive

How did O=C(c1cccc(Oc2ccc([N+](=O)[O-])cc2Cl)c1)N1CCCCC1 do in these assays?
ANO1 activ: inactive; CHT allo act: inactive; TMEM16A inh: inactive; CHT block: -7.4*; CHT inh conf: 48%*; HEK293 CHT ctr: inactive

How did CCc1ccccc1NC(=O)CNC(=O)c1cccc(S(=O)(=O)N2CCN(Cc3ccccc3)CC2)c1 do in these assays?
ANO1 activ: inactive; CHT allo act: inactive; TMEM16A inh: inactive; CHT block: inactive

What do the screens show for `CC(C)(C)NC(=O)CSc1ncnc2c1nnn2Cc1ccccc1Cl`?
ANO1 activ: inactive; CHT allo act: inactive; TMEM16A inh: inactive; CHT block: -6.7*; CHT inh conf: inactive; HEK293 CHT ctr: inactive

Results for COc1ccc(C(=O)NCCS(=O)(=O)NCc2cccs2)cc1 ?
ANO1 activ: inactive; CHT allo act: inactive; TMEM16A inh: inactive; CHT block: inactive

What do the screens show for `CSc1nnc(-c2sccc2OCc2ccccc2)n1C`?
ANO1 activ: inactive; CHT allo act: inactive; TMEM16A inh: inactive; CHT block: -7.3*; CHT inh conf: 55%*; HEK293 CHT ctr: -9.6*

Results for CC12C=CC3(CN(Cc4ccccc4)C(=O)C3C1C(=O)NCc1ccco1)O2 (stereo unspecified) ?
ANO1 activ: inactive; CHT allo act: inactive; TMEM16A inh: inactive; CHT block: inactive

Results for CCN(CC)C(=O)C(C)OC(=O)COc1ccc(Cl)cc1C (stereo unspecified) ?
ANO1 activ: inactive; CHT allo act: inactive; TMEM16A inh: inactive; CHT block: inactive; CHT inh conf: inactive; HEK293 CHT ctr: inactive

What do the screens show for `O=C(O)CN1C(=O)/C(=C/C=C/c2ccccc2)SC1=S`?
ANO1 activ: inactive; CHT allo act: inactive; TMEM16A inh: inactive; CHT block: -8.5*; CHT inh conf: 40%*; HEK293 CHT ctr: inactive

Results for CCc1nnc(NC(=O)c2cc(S(=O)(=O)N(CC)CC)ccc2Cl)s1 ?
ANO1 activ: inactive; CHT allo act: inactive; TMEM16A inh: inactive; CHT block: -5.9*; CHT inh conf: 52%*; HEK293 CHT ctr: inactive

Results for CC(C)CS(=O)(=O)C1=NSC2=NC(=O)/C(=C\c3ccc(OC(=O)c4ccco4)cc3)C(=N)N21 ?
ANO1 activ: inactive; CHT allo act: inactive; TMEM16A inh: inactive; CHT block: -6.9*; CHT inh conf: 65%*; HEK293 CHT ctr: inactive

What do the screens show for `COc1ccc(Cl)cc1NC(=O)CC(=O)Nc1cc(Cl)ccc1OC`?
ANO1 activ: inactive; CHT allo act: inactive; TMEM16A inh: inactive; CHT block: inactive

How did COc1ccc2c(c1)c(C(O)CN1CCC(Cc3ccccc3)CC1)c(C)n2C (stereo unspecified) do in these assays?
ANO1 activ: inactive; CHT allo act: inactive; TMEM16A inh: inactive; CHT block: -11*; CHT inh conf: 22%*; HEK293 CHT ctr: inactive

What do the screens show for `Cc1n[nH]c(C)c1Sc1ccccc1N=Cc1cc(Cl)cc([N+](=O)[O-])c1O`?
ANO1 activ: inactive; CHT allo act: inactive; TMEM16A inh: inactive; CHT block: -7.9*; CHT inh conf: 36%*; HEK293 CHT ctr: inactive

What do the screens show for `CC(C)(C)NS(=O)(=O)c1ccc(N2C(=O)c3ccccc3C2=O)cc1`?
ANO1 activ: inactive; CHT allo act: inactive; TMEM16A inh: inactive; CHT block: -7.5*; CHT inh conf: 60%*; HEK293 CHT ctr: inactive

Results for CCC(Oc1ccc2c(c1)C(=O)CC(C)(C)O2)C(=O)NCCN1CCCCCC1 (stereo unspecified) ?
ANO1 activ: inactive; CHT allo act: inactive; TMEM16A inh: inactive; CHT block: -6.4*; CHT inh conf: 31%*; HEK293 CHT ctr: inactive
